Drawing on PubChem BioAssay AID652062 (Broad Institute, 2013), this text covers activity change, negative = inhibition for 49 molecules.

Structures are written as SMILES. In all, about 1,400 compounds went through this assay and about 1,100 (79%) were called active.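 The calls were made as follows: active = fitted half-maximal concentration of a falling signal no higher than twice the top valid dose in every test run; inconclusive = runs disagree, or flat partial inhibition, or poor fit; inactive = every run inactive: flat, wrong direction, or potency beyond limit.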 So high a share suggests a set chosen from earlier hits. Not all results are given here. Results with a measured potency or affinity are listed apart.

This assay can be described thus: inhibitors of clade B AD8 Env fusion, dose response, cell-based, cherry-pick (AID 652062). Particulars: HeLa-AD8 Env / CEM-CCR5 cell fusion, luciferase; at 35 µM (top of the series) unless noted.
In the case of `COc1ccc(OCC(=O)Nc2cc(-c3nn(C)c(=O)c4ccccc34)ccc2OC)cc1`, the activity change, negative = inhibition was -23.3%. To `COc1ccc(-c2nn(C)c(=O)c3ccccc23)cc1NC(=O)COc1ccccc1` belongs -10.9%; to `CN(C)C(=O)C[C@@H]1C[C@@H]2c3cc(NS(=O)(=O)c4ccc(F)cc4)ccc3O[C@@H]2[C@@H](CO)O1`, 8.4%; to `CS(=O)(=O)Nc1ccc2c(c1)[C@H]1C[C@@H](CC(=O)NCCN3CCCCC3)O[C@@H](CO)[C@H]1O2`, 21%. The same measure for `CS(=O)(=O)Nc1ccc2c(c1)[C@@H]1C[C@@H](CC(=O)N3CCc4ccccc4C3)O[C@H](CO)[C@@H]1O2`: 41.9%; for `CS(=O)(=O)Nc1ccc2c(c1)[C@H]1C[C@H](CC(=O)N3CCc4ccccc4C3)O[C@H](CO)[C@H]1O2`: -8.56%; for `CN(C)C(=O)C[C@H]1C[C@@H]2c3cc(NS(=O)(=O)c4ccc(F)cc4)ccc3O[C@@H]2[C@@H](CO)O1`: -6.58%.

Turning to `CN1CCN(C(=O)C[C@H]2C[C@@H]3c4cc(NS(C)(=O)=O)ccc4O[C@@H]3[C@H](CO)O2)CC1`, the activity change, negative = inhibition is -46%. To `COc1cccc(S(=O)(=O)Nc2ccc3c(c2)[C@H]2C[C@H](CC(=O)NCc4ccc(Cl)cc4)O[C@@H](CO)[C@H]2O3)c1` belongs 0.353%; to `O=C(C[C@H]1C[C@@H]2c3cc(NC(=O)Nc4ccc(F)cc4)ccc3O[C@@H]2[C@@H](CO)O1)NCC1CC1`, -36.8%. `O=C(Nc1ccc(F)cc1)Nc1ccc2c(c1)[C@@H]1C[C@H](CC(=O)N3CCCCC3)O[C@@H](CO)[C@@H]1O2`: the activity change, negative = inhibition was -7.88%. Consider `O=C(Nc1ccc(F)cc1)Nc1ccc2c(c1)[C@@H]1C[C@H](CC(=O)N3CCCCC3)O[C@H](CO)[C@@H]1O2`, for which the activity change, negative = inhibition is -21.7%.

For the molecule `O=C(C[C@@H]1C[C@H]2c3cc(NC(=O)Nc4ccc(F)cc4)ccc3O[C@H]2[C@H](CO)O1)NCC1CC1`, the activity change, negative = inhibition worked out at 49.9%. The same measure for `COCCNC(=O)C[C@@H]1C[C@H]2c3cc(N(C)C)ccc3O[C@H]2[C@@H](CO)O1`: -37%. For the molecule `CN(C)CC(=O)Nc1ccc2c(c1)[C@H]1C[C@H](CC(=O)NCc3cccc(F)c3)O[C@@H](CO)[C@H]1O2`, the activity change, negative = inhibition is -1.18%. `O=C(C[C@@H]1C[C@@H]2c3cc(NC(=O)C4CCOCC4)ccc3O[C@@H]2[C@H](CO)O1)NCc1ccccc1F`: the activity change, negative = inhibition is 23.2%. Turning to `O=C(C[C@H]1C[C@@H]2c3cc(NC(=O)C4CCOCC4)ccc3O[C@@H]2[C@@H](CO)O1)NCc1ccccc1F`, the activity change, negative = inhibition is -7.12%. The same measure for `O=C(C[C@@H]1C[C@H]2c3cc(NC(=O)C4CCOCC4)ccc3O[C@H]2[C@H](CO)O1)NCc1ccccc1F`: 10.9%; for `O=C(C[C@H]1C[C@H]2c3cc(NS(=O)(=O)c4ccc(F)cc4)ccc3O[C@H]2[C@@H](CO)O1)NCc1ccccc1F`: 28%; for `Cc1ccc(S(=O)(=O)N(C)C[C@H]2Oc3cc(C4=CCCC4)ccc3S(=O)(=O)N([C@H](C)CO)C[C@H]2C)cc1`: -41.2%. As for `COc1ccc(S(=O)(=O)N(C)C[C@H]2Oc3cc(C4=CCCC4)ccc3S(=O)(=O)N([C@@H](C)CO)C[C@H]2C)cc1`, the activity change, negative = inhibition was 5.51%.

With `COc1cccc(/C=N/NC(=O)CC2C(=O)NN=C2C)c1O` (centres undefined), the activity change, negative = inhibition is -20%. Turning to `COc1ccc(CCCC(=O)NCCc2ccccc2)c(C)c1`, the activity change, negative = inhibition is 7.11%. On to `CCCNC(=O)C[C@@H]1C[C@H]2c3cc(NC(=O)Cc4ccncc4)ccc3O[C@H]2[C@@H](CO)O1`, for which the activity change, negative = inhibition came out at 10.9% [at 30 µM]. The same measure for `CCCNC(=O)C[C@@H]1C[C@@H]2c3cc(NC(=O)Cc4ccncc4)ccc3O[C@@H]2[C@@H](CO)O1`: -32.8% [at 30 µM]; for `CCN(CC)S(=O)(=O)c1ccc(NC2c3ccccc3C(=O)N2Cc2ccc3c(c2)OCO3)cc1` (centres undefined): -25.4%; for `CCOc1ccc(NC2c3ccccc3C(=O)N2Cc2ccco2)cc1` (centres undefined): 51.2%. To `O=C(Nc1cccc(F)c1)c1cc(S(=O)(=O)N2CCC(C(=O)O)CC2)ccc1F` belongs 43.8%; to `O=C(Nc1ccc(Cl)cc1)C1CCCN(C2=NS(=O)(=O)c3ccccc32)C1` (centres undefined), -27% [at 16 µM]. Regarding `C[C@H](CO)N1C[C@H](C)[C@@H](CN(C)C(=O)Nc2cccc3ccccc23)OCCCC[C@H](C)Oc2ccc(N(C)C)cc2C1=O`, the activity change, negative = inhibition is -37.4%.

Consider `Cc1noc(C)c1NC(=O)N(C)C[C@H]1OCCCC[C@H](C)Oc2ccc(NC(=O)c3ccccc3)cc2C(=O)N([C@H](C)CO)C[C@@H]1C`, for which the activity change, negative = inhibition was determined as 107%. For the molecule `O=C(N/N=C/c1ccc(-n2ccnc2)cc1)c1cccs1`, the activity change, negative = inhibition turned out to be 91.2%.

For the molecule `Clc1ccc2c(c1)C1=C(C(c3ccncc3)O2)C(c2ccc(Br)cc2)n2ncnc2N1` (centres undefined), the activity change, negative = inhibition worked out at 285% [at 16 µM].

Take `NC(Cc1ccc(F)cc1)c1csc(Nc2ccc(C(F)(F)F)cn2)n1` (centres undefined): the activity change, negative = inhibition was -26.6% [at 16 µM]. Regarding `Cc1cccc(/C=N\Nc2cn[nH]c(=O)c2Cl)c1`, the activity change, negative = inhibition was found to be 183%. With `COc1ccc(CCN2C(=O)c3[nH]nc(-c4ccccc4O)c3C2c2cccc(O)c2)cc1OC` (centres undefined), the activity change, negative = inhibition came out at 4.61%. `COc1ccc(OC)c(CN2C(=O)c3ccccc3C2c2nnnn2-c2c(C)cccc2C)c1` (centres undefined): the activity change, negative = inhibition was -4.67%.

As for `CN(C(=O)c1cccc(NC(=O)Cc2cccc(NC(=O)C3CCCN(C(=O)C4CCC4)C3)c2)c1)C1CCC1` (centres undefined), the activity change, negative = inhibition amounted to 49.5%. Regarding `COc1ccc(-c2nnc(Nc3nc4c(OC)cccc4s3)o2)cc1`, the activity change, negative = inhibition was -27.2%.

`O=C(Nc1cccc(F)c1)N[C@@H]1CC[C@H](CCNS(=O)(=O)c2cccc(Cl)c2)O[C@H]1CO`: the activity change, negative = inhibition came out at 101%. Consider `O=C(CCN1CCCCC1)N[C@@H]1CC[C@@H](CCn2cc(-c3ccccc3)nn2)O[C@@H]1CO`, for which the activity change, negative = inhibition is -17.1%. Take `O=C(CCN1CCCCC1)N[C@H]1CC[C@H](CCn2cc(-c3ccccc3)nn2)O[C@@H]1CO`: the activity change, negative = inhibition was -27.5%.

With `O=C(Cc1ccncc1)N[C@H]1CC[C@@H](CCn2cc(-c3ccccc3F)nn2)O[C@@H]1CO`, the activity change, negative = inhibition is -16.3%. `COc1ccccc1S(=O)(=O)n1cc(Cc2ccccc2)c(N)n1`: the activity change, negative = inhibition is -17%.

Consider `O=C(C[C@@H]1CC[C@@H](NC(=O)c2ccncc2)[C@H](CO)O1)NCCc1ccncc1`, for which the activity change, negative = inhibition amounted to 38.7%. For `COc1ccc(Nc2cc(C)nc(NCc3ccccc3)n2)cc1`, the activity change, negative = inhibition is -69.2%. Consider `C[C@@H]1CN([C@H](C)CO)C(=O)c2cccc(NC(=O)c3ccncc3)c2O[C@@H]1CN(C)Cc1ccc(C(=O)O)cc1`, for which the activity change, negative = inhibition worked out at 3.82%.

As for `C[C@@H]1CN([C@@H](C)CO)C(=O)c2cccc(NC(=O)c3ccc(-c4nccs4)cc3)c2O[C@H]1CN(C)CC1CC1`, the activity change, negative = inhibition came to 28.5%. Consider `C[C@@H]1CN([C@@H](C)CO)C(=O)c2cccc(NC(=O)c3cnccn3)c2O[C@H]1CN(C)Cc1ccc(Cl)c(Cl)c1`, for which the activity change, negative = inhibition came to 142% [at 16 µM].
